We go through eleven compounds from ChEMBL document CHEMBL4513141, “CO-ADD screening of NIH (USA) - Clinical Collection” (2021).

One assay has as its system Klebsiella pneumoniae. As to conditions: Concentration 20 uM; ASSAY_TEST Inhibition of Bacterial Growth; detection method Absorption (OD600); MEDIA CAMHB; plate type 384well; NBS; CORNING #3640; time 18 hr.
A further assay has as its system Candida albicans. As to conditions: 20 µM.
The next assay concerns Cryptococcus neoformans. As to conditions: Concentration 20 uM; ASSAY_TEST Inhibition of Fungal Growth; detection method Resazurin; Absorption (OD600-OD570); plate type 384well; NBS; CORNING #3640.

Molecules are shown by their SMILES. Measured potencies and affinities stand elsewhere.

As for `NCC(=O)CCC(=O)O` [AMINOLEVULINIC ACID], the values for the Inhibition in the assay on Klebsiella pneumoniae, in the assay with Candida albicans and with Cryptococcus neoformans were 13.51%, 0.21% and -6.69%, respectively.

`CC(C)(C#N)c1cc(Cn2cncn2)cc(C(C)(C)C#N)c1` [ANASTROZOLE]: the Inhibition with Klebsiella pneumoniae is -11.78%; in the assay on Candida albicans it was 1.23%; in the assay with Cryptococcus neoformans, -3.6%.

On to `O=c1[nH]c(=O)n(C2CCCO2)cc1F` (stereo not drawn) [TEGAFUR], for which the Inhibition is 13.49% in the assay with Klebsiella pneumoniae, 3.66% with Candida albicans and -3.75% in the assay on Cryptococcus neoformans.

Regarding `CC(C)c1ccc2oc3nc(N)c(C(=O)O)cc3c(=O)c2c1` [AMLEXANOX], the figures for the Inhibition in the assay with Klebsiella pneumoniae, with Candida albicans and in the assay on Cryptococcus neoformans were 7.43%, 8.26% and -1.01%, respectively.

Turning to `COc1cc(OC)c(C(=O)CCCN2CCCC2)c(OC)c1.Cl`, the Inhibition in the assay with Klebsiella pneumoniae is 10.87%; in the assay on Candida albicans, 3.75%; in the assay with Cryptococcus neoformans it was -6.77%.

On to `Nc1ccn([C@@H]2CS[C@H](CO)O2)c(=O)n1` [LAMIVUDINE], for which the results for the Inhibition in the assay on Klebsiella pneumoniae, in the assay on Candida albicans and in the assay with Cryptococcus neoformans were 20.65%, 2.4% and -7.82%, respectively.

For the compound `c1ccc2[nH]c(-c3cscn3)nc2c1` [THIABENDAZOLE], the Inhibition in the assay on Klebsiella pneumoniae is 17.05%; with Candida albicans it was 1.43%; with Cryptococcus neoformans, -4.52%.

Regarding `Cc1sc(N)c(C(=O)c2cccc(C(F)(F)F)c2)c1C`, the Inhibition in the assay on Klebsiella pneumoniae was 7%; with Candida albicans, 1.23%; in the assay on Cryptococcus neoformans, -0.97%.

As for `CC1CNc2c(cccc2S(=O)(=O)N[C@@H](CCCNC(=N)N)C(=O)N2CC[C@@H](C)C[C@@H]2C(=O)O)C1` (stereo partly drawn) [ARGATROBAN], the Inhibition with Klebsiella pneumoniae was 8.18%; with Candida albicans, 4.39%; in the assay with Cryptococcus neoformans, -2.44%.

For the compound `Nc1ccn([C@@H]2O[C@H](CO)[C@@H](O)[C@@H]2O)c(=O)n1` [CYTARABINE], the results for the Inhibition in the assay with Klebsiella pneumoniae, with Candida albicans and with Cryptococcus neoformans were 5.64%, 2.79% and -8.77%, respectively.

Regarding `Cc1ccc(C)c(OCCCC(C)(C)C(=O)O)c1` [GEMFIBROZIL], the Inhibition is 7.25% in the assay on Klebsiella pneumoniae, 8.15% in the assay with Candida albicans and -1.55% in the assay on Cryptococcus neoformans.

As usually defined, the Inhibition is the change of the read-out against control, counted positive when it falls.
